Records with an inconclusive call do not appear. Calls of active or inactive are those of the source. Rule for the calls: active = hit-call score of the fitted dose curve at least 0.9, where 1 is the maximum; inconclusive = response in the unintended direction; inactive = score below 0.9.

Sequence of Retinoic acid receptor RXR-alpha (Homo sapiens) (P19793 whole entry, looked up): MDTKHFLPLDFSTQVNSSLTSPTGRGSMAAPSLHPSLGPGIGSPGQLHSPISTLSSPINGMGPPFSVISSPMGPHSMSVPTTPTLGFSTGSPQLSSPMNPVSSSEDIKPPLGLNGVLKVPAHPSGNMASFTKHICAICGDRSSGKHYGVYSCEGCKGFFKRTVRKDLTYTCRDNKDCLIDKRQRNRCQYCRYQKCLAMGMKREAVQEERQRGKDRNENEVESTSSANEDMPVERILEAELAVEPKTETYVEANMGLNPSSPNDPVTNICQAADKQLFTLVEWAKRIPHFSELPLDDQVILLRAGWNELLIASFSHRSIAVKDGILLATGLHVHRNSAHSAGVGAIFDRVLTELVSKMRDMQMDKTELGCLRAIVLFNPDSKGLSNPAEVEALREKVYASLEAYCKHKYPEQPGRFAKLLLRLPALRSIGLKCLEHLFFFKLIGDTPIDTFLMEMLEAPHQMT

This assay has as its target Retinoic acid receptor RXR-alpha (Homo sapiens) (UniProt P19793). The assay is described as follows: ATG_RXRa_TRANS: Attagene TRANS-FACTORIAL HepG2 Assay for human Retinoid X Receptor alpha (RXRa) (AID 2283012). How it is done: ATG_TRANS is a cell-based, multiplexed-readout assay that uses HepG2, a human liver cell line, with measurements taken at 24 hours after chemical dosing in a 24-well plate.ATG_RXRa_TRANS is one of 30 assay component(s) measured or calculated from the ATG_TRANS assay. It is designed to make measurements of mRNA induction, a form of inducible reporter, as detected with fluorescence intensity signals by Reverse transcription polymerase chain reaction (RT-PCR) and Capillary electrophoresis technology.Data from the assay component ATG_RXRa_TRANS was analyzed into 1 assay endpoint. This assay endpoint, ATG_RXRa_TRANS, was analyzed in the positive analysis fitting direction relative to DMSO as the negative control and baseline of activity. Using a type of inducible reporter, measures of mRNA for gain-of-signal activity can be used to understand the reporter gene at the transcription factor-level as they relate to the gene RXRA. Furthermore, this assay endpoint can be referred to as a primary readout, because this assay has produced multiple assay endpoints where this one serves a reporter gene function. To generalize the intended target to other relatable targets, this assay endpoint is annotated to the nuclear receptor intended target family, where the subfamily is non-steroidal.
Human liver HepG2 cells are transiently transfected with multiple reporter transcription units (MRTUs) in 6-well plates using FuGene 6 reagent (Roche; 3 ml FuGene/1 mg DNA). The MRTU constructs are regulated by a cis-regulating element (promoter). […] A major difference between the CIS and TRANS system is that in CIS activities of endogenous TFs are measured, whereas the TRANS assay evaluates changes in activities of exogenous, chimeric NR-Gal4 proteins. […] At the end of 24 hour incubation, total RNA was isolated using TriZol reagent (Invitrogen). The isolated RNA is then reverse-transcribed using oligo(dT) primer and Mo-MLV reverse transcriptase (Invitrogen) with DNAse I (Ambion) treatment for 30 min. The one-tenth of the produced cDNA was amplified by PCR using Taq DNA polymerase (Invitrogen) and two reporter sequence-specific primers. The PCR products were fluorescently labeled by primer extension with 6-arboxyfluorescein (6-FAM) 5'-labeled reporter sequence-specific primer (2 min at 95 C, 20 s at 68 C and 10 min at 72 C) and these products were digested with 5U of HpaI (New England Biolabs) for 2h at 37 C. The fragments were purified using Qiaquick PCR columns (Qiagen), analyzed on an ABI 3130xL genetic analyzer (Applied Biosystems) with peak positions identified by using a set of X-rhodamine (ROX)-labeled MapMarker1000 molecular weight standards (BioVentures). The raw capillary electrophoresis data was processed using Attagraph software (Attagene).
Take `CC1=CC[C@H]2C[C@@H]1C2(C)C`: the compound was called inactive. Turning to `O=S(=O)(O)c1ccc2cc(O)c(S(=O)(=O)O)cc2c1`, the call was inactive. Consider `Cc1ccc(N/N=c2\c(=O)cc/c(=N/Nc3ccc(S(=O)(=O)O)cc3)c2=O)c(C)c1`, for which the outcome was inactive. What is called AC50 is the midpoint of the concentration-response curve, whichever way the signal moves. For `C=CCOc1c(Br)cc(Br)cc1Br`, the AC50 is 56.2 µM (active). For `CCCCCCCC/C=C\CCCCCCCC(=O)OCCO`, the compound was classed as inactive.

With `CCCCCCOC(=O)C(C)CC` (stereo not given), the compound was classed as inactive. Turning to `CCC(=O)Oc1ccc(/C(CC)=C(\CC)c2ccc(OC(=O)CC)cc2)cc1`, the compound was called inactive. With `Cc1ccc(N)c([N+](=O)[O-])c1`, the compound was called inactive. Same read-out and setting: with `CCOC(=O)NNc1nncc2ccccc12` the entry was “inactive”; with `CC(C)c1ccc2cc(C(C)C)ccc2c1`, “inactive”; with `CCCCC(CC)COCC1CO1` (stereo not given), “inactive”.

For the compound `O=c1c2ccccc2oc2ccccc12`, the compound was called inactive. For the compound `O=C1CCCC1`, the call was inactive. Same read-out and setting: as for `COc1ccc(-c2coc3cc(O)ccc3c2=O)cc1`, the entry is “inactive”; as for `CCCNC(=O)NS(=O)(=O)c1ccc(Cl)cc1`, “inactive”; as for `CC1(C)[C@H]2CC[C@]1(C)C(=O)C2`, “inactive”. Same read-out and setting: with `CCC(C)(C)C1CCCCC1OC(C)=O` (stereo not given) the entry was “inactive”. Take `O=C(O)Cc1c(Cl)ccc(Cl)c1Cl`: the result was inactive. The same measure, in the same setting: with `COC=O` the entry was “inactive”. The same measure, in the same setting: with `COC(F)(F)C(F)(C(F)(F)F)C(F)(F)F` the entry was “inactive”. On the same count and under the same terms, as for `COCC(C)N` (stereo not given), the entry is “inactive”. As to `CC/C=C\CCOC(=O)CCCCC`, the compound was classed as inactive. Consider `CCC(CO)CO`, for which the result was inactive. For `COc1cc(NC(=O)CC(C)=O)c(OC)cc1Cl`, the outcome was inactive.

Take `OC1CCCCCCCCCCC1`: the call was inactive. On the same count and under the same terms, with `CCOc1ccc(N)c([N+](=O)[O-])c1` the entry was “inactive”. As to `CC(C)(Oc1ccc(C2CC2(Cl)Cl)cc1)C(=O)O` (stereo not given), the result was inactive. On to `N[C@H]1C(O)O[C@H](CO)[C@H](O)[C@@H]1O` (stereo not given in full), for which the outcome was inactive. For `O=C1c2cccc(O)c2C(=O)c2c(O)cc(CO)cc21`, the compound was classed as inactive. Regarding `O=S(=O)(Oc1ccc(Cl)cc1Cl)c1ccccc1`, the result was inactive. In the case of `FC(F)(F)C(=NOCC1OCCO1)c1ccc(Cl)cc1`, the result was inactive. Still for that read-out and setting: as for `Cc1cnc(NC(=O)C2=C(O)c3ccccc3S(=O)(=O)N2C)s1`, the entry is “inactive”; as for `COC(=O)c1ccc2cc(C(=O)OC)ccc2c1`, “inactive”. Still for that read-out and setting: with `O=C1CCCCCCCCCCC(=O)OCCO1` the entry was “inactive”; with `O=c1[nH]nc(-c2ccc([N+](=O)[O-])o2)o1`, “inactive”. Same read-out and setting: with `c1ccc2c(c1)ccc1cc3c(ccc4ccccc43)cc12` the entry was “inactive”. In the case of `c1ccc(-c2ccccn2)nc1`, the outcome was inactive.

As for `O=C(O)c1cc(Cl)cc([N+](=O)[O-])c1Cl`, the result was inactive. Regarding `CCc1nccnc1C`, the result was inactive. As to `CNC(=S)N(C)C`, the call was inactive.
